Assay results: PubChem BioAssay AID2685 (National Center for Advancing Translational Sciences (NCATS), 2010)
In all, about 320,000 compounds went through this assay and about 2,100 (0.66%) were called active. Not shown: some 53% with an inconclusive outcome. Calls follow the shape of the dose curve; as a rule, active = well fitted inhibition curve with a large enough effect in the signal ratio, with a control signal flat (not every such curve was filed as active); inconclusive = small, poorly fitted or top-dose-only effect, or effect the other way, or a change in a side signal; inactive = flat fitted curve, though single readings scatter; the % refers to the signal ratio. What follows is part of a selection rich in actives, with near analogues and random picks from the rest.

assay: qHTS Assay for Lipid Storage Modulators in Drosophila S3 Cells; conditions: BODIPY lipid droplet fluorescence, 18-24 h, cells fed with added oleic acid; cell number change: measured here: cell count max response; series mostly up to 46.1 µM; lipid storage change, negative = inhibition: at the top concentration;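 as to cell number change: cells counted by Cell Tracker Red CMTPX staining in the red channel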; as to lipid storage change, negative = inhibition: % is scaled to controls: 0 for no effect and ±100 for the full control effect
Procedure, shortened: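 Drosophila S3 cells got compounds at several concentrations plus oleic acid (400 uM solution). Laser-scanning cytometry with 488 nm excitation read lipid droplets at 500-530 nm and cells at 575-640 nm. Percent activity was relative to 20 uM Triacsin C.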
Potency is read from the fitted curve at half-maximal effect.

Row | Structure (SMILES) | lipid storage change, negative = inhibition | cell number change [%] | Potency | outcome
1 | Cc1nn(C(C)C(=O)O)c(C)c1[N+](=O)[O-] (stereo not drawn) | -18.1% (inactive) | 3.58 | – | –
2 | Cc1cccc(Oc2ncnc(N)c2[N+](=O)[O-])c1C | -2.92% (inactive) | 1.6 | – | –
3 | O=C(CSc1ccccc1)Nc1cccc(S(=O)(=O)N2CCOCC2)c1 | -7.81% (inactive) | -14.2 | – | –
4 | Cc1ccc(Cl)cc1N(CC(=O)Nc1cccc(N(C)S(C)(=O)=O)c1)S(C)(=O)=O | – | -15.4 | 14.6 µM (active) | –
5 | COc1ccc(NC(=S)N2CCC(C(=O)c3ccc(OC)cc3)CC2)cc1 | 10.2% (inactive) | -17.6 | – | –
6 | N#CC(c1ccc(F)cc1)c1ccc(C(=O)c2ccccc2)cc1 (stereo not drawn) | -0.44% (inactive) | -0.0722 | – | –
7 | N=C1/C(=C\c2ccc(-c3cccc(Cl)c3)o2)C(=O)N=C2SC=C(c3ccccc3)N12 | 4.02% (inactive) | -13.8 | – | –
8 | CCCc1nnc(NC(=O)CS(=O)(=O)c2ccccc2)s1 | 2.43% (inactive) | -20 | – | –
9 | CCCOc1ccc(N2C(=O)CC(NCc3cccs3)C2=O)cc1 (stereo not drawn) | 4.41% (inactive) | 15.4 | – | –
10 | N#Cc1nc(-c2cccs2)oc1NCc1ccc(Cl)cc1 | – | – | – | inactive
11 | CCC(N1CCOC1=O)S(=O)(=O)c1ccc(C)cc1 (stereo not drawn) | – | -15.9 | 25.9 µM (active) | –
12 | CCCN1CN(Cc2ccccc2)CC2=C1CC(C)(C)CC2=O | -10.6% (inactive) | -2.17 | – | –
13 | CC(=O)NCCc1nc2ccccc2n1Cc1ccccc1 | -4.21% (inactive) | 18.1 | – | –
14 | COc1ccc(NC(=O)C2CCN(S(=O)(=O)c3cccc4cccnc34)CC2)cc1OC | -9.44% (inactive) | -22.5 | – | –
15 | CC(C)c1nnc(NC(=O)C2CCN(C(=O)Nc3ccc(Cl)cc3)CC2)s1 | 3.85% (inactive) | 5.41 | – | –
16 | CC(=O)N1N=C(c2ccncc2)OC12CCCC2 | – | -12.2 | 16.4 µM (active) | –
17 | O=C(NCc1ccccc1)C1C2C=CC3(CN(Cc4cccnc4)C(=O)C13)O2 (stereo not drawn) | -17.4% (inactive) | -20 | – | –
18 | O=C(Nc1nc2ccccc2[nH]1)c1cccc([N+](=O)[O-])c1 | 5.31% (inactive) | -8.28 | – | –
19 | COc1ccc(S(=O)(=O)N2CCN(CC(=O)c3[nH]c(C)c(C(C)=O)c3C)CC2)cc1OC | 8.72% (inactive) | 3.31 | – | –
20 | CCCNc1nc2c(c(=O)n(C)c(=O)n2C)n1CCCc1ccccc1 | -32.8% (inactive) | -29.8 | – | –
21 | CC1CC(C)CN(S(=O)(=O)c2ccc3c(c2)C(C)(C)C(=O)N3C)C1 (stereo not drawn) | – | 26.4 | – | inactive
22 | CC(=O)c1cccc(NC(=O)COc2ccc(S(=O)(=O)N3CCCCC3)cc2)c1 | 13.1% (inactive) | 12.3 | – | –
23 | CC(=O)NC(C)C(=O)OCc1ccc(Cl)cc1Cl (stereo not drawn) | – | – | – | inactive

Row | Structure (SMILES) | lipid storage change, negative = inhibition | cell number change [%] | Potency | outcome
24 | CCOc1ccc2nc(N3C(=O)/C(=C/c4ccccc4)NC3=S)sc2c1 | – | -2.65 | 9.2 µM (active) | –
25 | CCCCC(=O)NC1(C(F)(F)F)C(=O)Nc2c1c(=O)n(C)c(=O)n2C (stereo not drawn) | – | -5.38 | 18.4 µM (active) | –
26 | COC(=O)c1ccc(-c2ccc(/C=N/N3C(=O)C4C5C=CC(C6CC56)C4C3=O)o2)cc1 (stereo not drawn) | – | 4.78 | 20.6 µM (active) | –
27 | Cc1ccc(C(=O)c2c(NC(=O)CSc3nnc(N)s3)sc3c2CCCC3)cc1 | – | -2.02 | 18.4 µM (active) | –
28 | N#C/C(=C\c1ccccc1Cl)C(=O)Nc1ccccn1 | – | 7.44 | 25.9 µM (active) | –
29 | O=C(O)c1ccc(/C=N/Nc2ncc(C(F)(F)F)cc2Cl)cc1 | -8.43% (inactive) | 0.452 | – | –
30 | CC(C)c1c(C(=O)N/N=C/c2cccc(OCc3ccc(F)cc3)c2)nnn1-c1nonc1N | – | 11.8 | – | inactive
31 | C=CCn1cccc(C(=O)Nc2ccc(C)cc2)c1=O | 15.4% (inactive) | 10.2 | – | –
32 | O=C1C2CCCN2C(c2cccs2)N1c1ccc(Cl)cc1 (stereo not drawn) | 11.3% (inactive) | 6.57 | – | –
33 | OC1(c2ccccc2F)CCN(Cc2nnc(-c3ccccc3)o2)CC1 | 29.2% (inactive) | -15 | – | –
34 | O=C(O)Cc1sc(Nc2cccc3ccccc23)nc1-c1ccc(Cl)cc1 | 8.83% (inactive) | 13.4 | – | –
35 | Cc1ccc(-c2nnc(Sc3nc4ccccc4o3)c3ccccc23)cc1 | 4.8% (inactive) | -15.3 | – | –
36 | COc1ccc(-n2c(=O)c3ccccc3n(CC(=O)NC3CCCCC3)c2=O)c(OC)c1 | 21.5% (inactive) | – | – | –
37 | CCCCSCCCNC(=S)Nc1ccccc1C | – | -6.21 | – | inactive
38 | O=C(CN1C(=O)COc2ccccc21)N1CCCc2ccccc21 | -23.7% (inactive) | 11.3 | – | –
39 | COc1cccc(CNC(=O)Cn2c(=O)n(CCC(=O)N3CCCCC3)c(=O)c3sccc32)c1 | – | -6.85 | 4.11 µM (active) | –
40 | CC(NC(=O)CSc1n[nH]c(=O)n1C1CC1)C12CC3CC(CC(C3)C1)C2 (stereo not drawn) | – | 7.42 | – | inactive
41 | CCCCC(C(=O)N/N=C/c1ccccn1)C(=O)N/N=C/c1ccccn1 | 15.9% (inactive) | 2.01 | – | –
42 | CC1(C)Cc2c(cnn2-c2ccc(F)cc2)C(NC(=O)C2=NNC(=O)CC2)C1 (stereo not drawn) | – | – | – | inactive
43 | Cc1ccc(NC(=S)N2CCN(Cc3ccccc3)CC2)c(C)c1 | 12.5% (inactive) | 7.65 | – | –
44 | Cc1cc(C)c(C#N)c(OCC(=O)Nc2ccccc2)n1 | 0.134% (inactive) | 11.6 | – | –
45 | Cc1ccc2c(c1)[C@@H]1CN(C)CC[C@@H]1N2S(=O)(=O)c1ccc([N+](=O)[O-])cc1 | 3.92% (inactive) | -4.89 | – | –
46 | O=C(CCCCCNC(=O)N1CCn2c1nc1ccccc12)NCc1ccccc1 | – | 11.3 | – | inactive
